# Measurements as given in the supplement of paper PMC6411743.
# ± gives the standard deviation of the averaged measurements. Of roughly 6,500 targets only a part is listed; those with the largest changes were picked by preference.
# Compound: Nc1ncnc2c1ncn2[C@@H]1O[C@H](COP(=O)(O)OP(=O)(O)OP(=O)(O)O)[C@@H](O)[C@H]1O [adenosine triphosphate]
# Assay: NP40-soluble protein abundance relative to vehicle (solubility fold change) (ratio); higher = more soluble protein in presence of ATP
# Method in brief: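 In three independent experiments, Jurkat crude lysate made by Dounce homogenisation was treated for 10 min at room temperature and then 3 min at 37 °C with eight concentrations ranging from 0.1 to 10 mM. It was then solubilised with 0.8% NP40 plus benzonase for 60 min at 4 °C and ultracentrifuged. The supernatant was TMT-labelled for LC-MS/MS, and each value is the fold change against the detergent-processed vehicle for the same replicate, using vsn-normalised intensities.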
# Sequence of UniProt Q05D32 (Q05D32 whole entry): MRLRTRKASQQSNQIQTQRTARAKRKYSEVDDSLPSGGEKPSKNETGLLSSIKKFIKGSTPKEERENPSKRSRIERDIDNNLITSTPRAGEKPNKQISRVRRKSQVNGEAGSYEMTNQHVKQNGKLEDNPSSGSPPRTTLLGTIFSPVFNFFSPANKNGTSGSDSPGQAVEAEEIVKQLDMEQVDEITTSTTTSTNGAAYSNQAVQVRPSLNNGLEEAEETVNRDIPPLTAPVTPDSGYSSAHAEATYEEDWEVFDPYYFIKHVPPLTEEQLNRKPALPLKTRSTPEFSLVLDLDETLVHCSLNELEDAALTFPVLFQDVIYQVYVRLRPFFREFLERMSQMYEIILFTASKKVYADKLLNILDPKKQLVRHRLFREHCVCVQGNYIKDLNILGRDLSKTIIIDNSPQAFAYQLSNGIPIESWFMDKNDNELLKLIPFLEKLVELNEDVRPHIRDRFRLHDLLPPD
# Sequence of UniProt P19623 (P19623 whole entry): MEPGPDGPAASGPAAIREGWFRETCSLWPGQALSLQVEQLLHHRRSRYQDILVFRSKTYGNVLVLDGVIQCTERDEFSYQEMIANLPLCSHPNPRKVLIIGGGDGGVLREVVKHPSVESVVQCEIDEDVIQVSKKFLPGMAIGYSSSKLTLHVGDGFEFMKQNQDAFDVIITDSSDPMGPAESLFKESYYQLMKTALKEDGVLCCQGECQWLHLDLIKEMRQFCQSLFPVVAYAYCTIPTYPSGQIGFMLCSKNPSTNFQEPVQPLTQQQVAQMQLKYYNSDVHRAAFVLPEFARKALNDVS
# Sequence of UniProt Q01543 (Q01543 whole entry): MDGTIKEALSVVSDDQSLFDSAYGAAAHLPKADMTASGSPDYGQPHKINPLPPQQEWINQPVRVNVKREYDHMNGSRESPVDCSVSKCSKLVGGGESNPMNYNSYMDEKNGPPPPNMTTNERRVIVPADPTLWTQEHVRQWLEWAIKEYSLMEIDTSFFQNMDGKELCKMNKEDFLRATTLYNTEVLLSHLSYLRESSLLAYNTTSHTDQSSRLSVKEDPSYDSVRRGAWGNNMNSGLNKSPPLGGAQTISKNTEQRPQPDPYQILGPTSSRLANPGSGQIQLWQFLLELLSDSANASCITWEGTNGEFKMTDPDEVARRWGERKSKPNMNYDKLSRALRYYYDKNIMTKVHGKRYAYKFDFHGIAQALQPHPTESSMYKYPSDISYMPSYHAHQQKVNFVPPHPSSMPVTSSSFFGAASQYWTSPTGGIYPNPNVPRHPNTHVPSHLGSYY
# Sequence of UniProt O95786 (O95786 whole entry): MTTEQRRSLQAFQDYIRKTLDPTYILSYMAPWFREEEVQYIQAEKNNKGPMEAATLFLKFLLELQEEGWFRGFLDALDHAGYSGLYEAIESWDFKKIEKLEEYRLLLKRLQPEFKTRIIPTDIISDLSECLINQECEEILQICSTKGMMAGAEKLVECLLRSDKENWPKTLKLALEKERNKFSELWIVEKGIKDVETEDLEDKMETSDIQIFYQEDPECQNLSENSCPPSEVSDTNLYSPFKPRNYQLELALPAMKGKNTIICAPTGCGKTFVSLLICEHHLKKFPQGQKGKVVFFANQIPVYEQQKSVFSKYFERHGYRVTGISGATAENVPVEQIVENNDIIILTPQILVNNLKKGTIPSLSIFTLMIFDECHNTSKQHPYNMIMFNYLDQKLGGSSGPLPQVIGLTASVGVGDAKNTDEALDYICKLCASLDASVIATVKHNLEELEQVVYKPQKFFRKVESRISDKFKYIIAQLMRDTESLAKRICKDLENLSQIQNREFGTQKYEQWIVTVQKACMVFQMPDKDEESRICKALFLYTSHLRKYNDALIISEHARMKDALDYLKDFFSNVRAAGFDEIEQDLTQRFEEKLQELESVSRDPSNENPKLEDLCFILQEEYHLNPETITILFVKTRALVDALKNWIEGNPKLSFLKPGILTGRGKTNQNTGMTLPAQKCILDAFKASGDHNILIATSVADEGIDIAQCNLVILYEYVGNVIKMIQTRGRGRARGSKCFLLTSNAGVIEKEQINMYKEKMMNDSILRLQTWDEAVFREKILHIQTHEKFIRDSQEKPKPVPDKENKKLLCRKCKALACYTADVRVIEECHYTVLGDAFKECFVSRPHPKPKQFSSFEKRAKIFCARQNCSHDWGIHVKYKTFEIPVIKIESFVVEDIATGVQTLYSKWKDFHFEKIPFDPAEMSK
# Sequence of UniProt P50213 (P50213 whole entry, one chain of several): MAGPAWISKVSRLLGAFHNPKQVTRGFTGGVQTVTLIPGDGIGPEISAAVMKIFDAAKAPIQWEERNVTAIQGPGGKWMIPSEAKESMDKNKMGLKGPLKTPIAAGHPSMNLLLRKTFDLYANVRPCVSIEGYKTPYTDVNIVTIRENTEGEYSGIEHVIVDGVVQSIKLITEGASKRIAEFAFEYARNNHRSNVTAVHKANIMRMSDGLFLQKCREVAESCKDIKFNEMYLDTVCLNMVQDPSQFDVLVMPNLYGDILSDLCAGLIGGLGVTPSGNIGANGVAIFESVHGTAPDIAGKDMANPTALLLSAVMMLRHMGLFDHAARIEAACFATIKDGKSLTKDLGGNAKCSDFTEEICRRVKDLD
# Sequence of UniProt P51116 (P51116 whole entry): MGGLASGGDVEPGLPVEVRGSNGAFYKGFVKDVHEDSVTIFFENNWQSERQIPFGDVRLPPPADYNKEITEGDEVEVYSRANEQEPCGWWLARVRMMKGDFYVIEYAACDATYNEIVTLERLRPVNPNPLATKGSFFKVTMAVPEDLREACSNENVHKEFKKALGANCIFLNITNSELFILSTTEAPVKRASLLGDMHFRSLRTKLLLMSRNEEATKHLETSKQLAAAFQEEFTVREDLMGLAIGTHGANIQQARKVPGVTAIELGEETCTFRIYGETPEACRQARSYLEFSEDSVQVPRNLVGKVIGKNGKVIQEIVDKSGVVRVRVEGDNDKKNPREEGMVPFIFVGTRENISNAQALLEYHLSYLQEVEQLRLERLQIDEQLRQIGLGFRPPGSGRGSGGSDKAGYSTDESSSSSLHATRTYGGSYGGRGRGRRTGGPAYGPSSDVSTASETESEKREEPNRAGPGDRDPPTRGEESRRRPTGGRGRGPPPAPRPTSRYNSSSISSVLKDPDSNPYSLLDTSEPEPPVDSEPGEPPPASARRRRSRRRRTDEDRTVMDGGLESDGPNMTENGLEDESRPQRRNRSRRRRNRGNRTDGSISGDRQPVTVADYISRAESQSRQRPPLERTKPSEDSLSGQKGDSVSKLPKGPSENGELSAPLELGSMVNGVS
# Sequence of UniProt P11387 (P11387 whole entry): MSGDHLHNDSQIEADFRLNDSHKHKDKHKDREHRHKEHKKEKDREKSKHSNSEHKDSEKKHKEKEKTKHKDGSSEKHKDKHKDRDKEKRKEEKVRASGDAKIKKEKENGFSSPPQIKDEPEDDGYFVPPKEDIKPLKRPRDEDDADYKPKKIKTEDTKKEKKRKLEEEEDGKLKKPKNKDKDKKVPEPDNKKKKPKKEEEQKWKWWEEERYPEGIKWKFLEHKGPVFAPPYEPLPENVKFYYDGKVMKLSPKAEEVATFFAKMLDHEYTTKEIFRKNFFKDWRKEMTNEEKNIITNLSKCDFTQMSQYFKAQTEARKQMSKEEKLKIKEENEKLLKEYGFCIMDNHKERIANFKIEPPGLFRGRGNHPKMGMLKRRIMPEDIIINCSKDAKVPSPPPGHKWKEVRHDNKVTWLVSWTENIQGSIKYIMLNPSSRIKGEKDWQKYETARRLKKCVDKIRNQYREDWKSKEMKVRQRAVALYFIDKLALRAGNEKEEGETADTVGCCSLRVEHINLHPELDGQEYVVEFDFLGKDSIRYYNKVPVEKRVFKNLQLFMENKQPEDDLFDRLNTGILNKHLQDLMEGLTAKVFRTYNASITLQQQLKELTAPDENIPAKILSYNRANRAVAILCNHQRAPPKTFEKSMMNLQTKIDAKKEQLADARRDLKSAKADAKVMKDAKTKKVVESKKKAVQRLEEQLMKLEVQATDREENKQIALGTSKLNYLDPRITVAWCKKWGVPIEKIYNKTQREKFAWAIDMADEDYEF
# Sequence of UniProt P56381 (P56381 whole entry): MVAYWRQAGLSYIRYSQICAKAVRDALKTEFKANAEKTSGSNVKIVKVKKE
# Sequence of UniProt P28908 (P28908 whole entry): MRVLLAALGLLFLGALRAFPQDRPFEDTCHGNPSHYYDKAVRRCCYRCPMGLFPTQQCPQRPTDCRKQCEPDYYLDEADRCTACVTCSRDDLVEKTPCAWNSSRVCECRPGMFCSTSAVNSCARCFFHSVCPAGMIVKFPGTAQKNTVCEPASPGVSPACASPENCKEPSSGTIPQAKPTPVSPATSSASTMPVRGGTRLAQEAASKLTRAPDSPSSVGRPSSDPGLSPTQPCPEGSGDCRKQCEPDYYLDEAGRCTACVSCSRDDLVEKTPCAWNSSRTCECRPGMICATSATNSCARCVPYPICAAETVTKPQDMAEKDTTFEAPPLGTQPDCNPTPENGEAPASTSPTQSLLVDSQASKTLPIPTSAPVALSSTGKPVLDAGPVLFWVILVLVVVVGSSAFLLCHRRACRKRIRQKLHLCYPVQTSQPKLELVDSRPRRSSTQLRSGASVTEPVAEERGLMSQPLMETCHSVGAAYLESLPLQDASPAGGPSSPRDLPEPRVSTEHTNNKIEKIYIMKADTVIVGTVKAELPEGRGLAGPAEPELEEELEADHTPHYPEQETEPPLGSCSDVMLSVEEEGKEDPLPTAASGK
# Sequence of UniProt P06493 (P06493 whole entry, looked up): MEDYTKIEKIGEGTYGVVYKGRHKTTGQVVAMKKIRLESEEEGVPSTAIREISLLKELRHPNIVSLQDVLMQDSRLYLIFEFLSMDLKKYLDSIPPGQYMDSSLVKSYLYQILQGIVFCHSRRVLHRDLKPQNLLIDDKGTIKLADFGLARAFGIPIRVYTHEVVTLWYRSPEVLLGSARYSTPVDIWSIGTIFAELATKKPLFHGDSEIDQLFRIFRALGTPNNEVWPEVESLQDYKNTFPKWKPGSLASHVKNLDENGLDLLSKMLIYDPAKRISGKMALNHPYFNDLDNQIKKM
Target,NP40-soluble protein abundance (concentration: 1mM),NP40-soluble protein abundance (concentration: 2mM),NP40-soluble protein abundance (concentration: 4mM),NP40-soluble protein abundance (concentration: 6mM),NP40-soluble protein abundance (concentration: 8mM),NP40-soluble protein abundance (concentration: 10mM)
ATRN (UniProt O75882),0.928 ± 0.039,0.947 ± 0.048,0.975 ± 0.015,0.959 ± 0.095,0.896 ± 0.01,0.899 ± 0.057
UniProt P08621|P08621-2,1.33 ± 0.049,1.42 ± 0.083,1.59 ± 0.078,1.74 ± 0.096,1.88 ± 0.077,1.97 ± 0.14
UniProt P08243|P08243-2|P08243-3,1.1 ± 0.13,1.1 ± 0.12,1.1 ± 0.11,1.03 ± 0.14,1.15 ± 0.12,1.09 ± 0.097
GALT (UniProt P07902),0.994 ± 0.016,0.972 ± 0.068,0.983 ± 0.053,0.9753 ± 0.0077,0.935 ± 0.029,0.947 ± 0.02
UniProt P55769,1.03 ± 0.15,1.06 ± 0.11,1.13 ± 0.13,1.23 ± 0.11,1.28 ± 0.049,1.33 ± 0.24
UniProt P12268|H0Y4R1,1.14 ± 0.2,0.858 ± 0.18,0.957 ± 0.03,0.745 ± 0.14,0.636 ± 0.064,0.587 ± 0.058
PRPF6 (UniProt O94906),1.31 ± 0.017,1.5 ± 0.12,1.79 ± 0.13,1.97 ± 0.2,2.18 ± 0.15,2.36 ± 0.21
SRM (UniProt P19623),1.03 ± 0.12,1.01 ± 0.1,1 ± 0.083,0.929 ± 0.12,0.998 ± 0.071,0.997 ± 0.068
RFC3 (UniProt P40938),1.25 ± 0.036,1.3 ± 0.041,1.31 ± 0.041,1.31 ± 0.039,1.35 ± 0.061,1.36 ± 0.046
UniProt Q00653|Q00653-4,1.006 ± 0.0072,0.99 ± 0.026,0.971 ± 0.025,0.995 ± 0.022,0.965 ± 0.021,0.973 ± 0.012
UniProt P28908|P28908-3,0.986 ± 0.073,0.999 ± 0.0037,1.08 ± 0.13,0.992 ± 0.073,0.951 ± 0.041,0.964 ± 0.026
CDKN1B (UniProt P46527),0.964 ± 0.099,0.998 ± 0.057,0.985 ± 0.08,1.09 ± 0.077,0.919 ± 0.071,0.916 ± 0.1
UniProt P11388|P11388-2|P11388-3|P11388-4,1.31 ± 0.066,1.41 ± 0.062,1.64 ± 0.06,1.76 ± 0.074,1.99 ± 0.11,2.03 ± 0.14
EIF2S1 (UniProt P05198),1.04 ± 0.043,1.05 ± 0.034,1.02 ± 0.027,1.04 ± 0.07,1.06 ± 0.053,1.05 ± 0.051
UniProt Q06787-5|Q06787-6|Q06787-8|Q06787|Q06787-3|Q06787-7|Q06787-9|R9WNI0,1.16 ± 0.14,1.27 ± 0.1,1.56 ± 0.17,1.83 ± 0.13,2.14 ± 0.19,2.48 ± 0.15
UniProt P50213|H0YLF8,0.98 ± 0.039,0.963 ± 0.04,0.922 ± 0.036,0.95 ± 0.058,0.949 ± 0.057,0.932 ± 0.043
IDH1 (UniProt O75874),0.993 ± 0.056,0.988 ± 0.038,0.94 ± 0.052,0.94 ± 0.081,0.957 ± 0.04,0.949 ± 0.027
HMGN1 (UniProt P05114),1.23 ± 0.32,2 ± 0.51,1.5 ± 0.35,1.88 ± 0.89,1.67 ± 0.38,1.95 ± 1.1

Target,NP40-soluble protein abundance (concentration: 1mM),NP40-soluble protein abundance (concentration: 2mM),NP40-soluble protein abundance (concentration: 4mM),NP40-soluble protein abundance (concentration: 6mM),NP40-soluble protein abundance (concentration: 8mM),NP40-soluble protein abundance (concentration: 10mM)
CTDSPL2 (UniProt Q05D32),1.13 ± 0.11,1.13 ± 0.07,1.27 ± 0.09,1.32 ± 0.082,1.33 ± 0.14,1.47 ± 0.03
CCNA2 (UniProt P20248),0.998 ± 0.059,0.977 ± 0.027,0.993 ± 0.017,1.03 ± 0.046,0.9881 ± 0.0022,0.995 ± 0.05
TOP1 (UniProt P11387),1.05 ± 0.019,1.088 ± 0.0094,1.22 ± 0.028,1.42 ± 0.035,1.599 ± 0.0062,1.78 ± 0.074
DDX58 (UniProt O95786),1.06 ± 0.097,1.03 ± 0.063,1 ± 0.05,0.978 ± 0.078,1.03 ± 0.056,1.01 ± 0.055
UniProt Q01543|Q01543-3|Q01543-2,0.989 ± 0.05,0.997 ± 0.013,0.996 ± 0.032,1.01 ± 0.048,0.969 ± 0.033,0.9608 ± 0.0033
ZBTB11 (UniProt O95625),1.03 ± 0.057,1.004 ± 0.0071,1.03 ± 0.053,0.949 ± 0.021,0.97 ± 0.015,0.979 ± 0.04
HSPA4L (UniProt O95757),0.964 ± 0.015,0.9785 ± 0.0092,0.951 ± 0.018,0.987 ± 0.018,0.937 ± 0.036,0.949 ± 0.019
CDK6 (UniProt Q00534),0.984 ± 0.047,0.999 ± 0.051,0.988 ± 0.05,0.955 ± 0.058,0.966 ± 0.041,0.974 ± 0.064
GAA (UniProt P10253),0.981 ± 0.012,1.01 ± 0.021,1 ± 0.028,0.972 ± 0.015,0.962 ± 0.055,0.997 ± 0.033
PRIM2 (UniProt P49643),1.03 ± 0.057,1.02 ± 0.025,1.02 ± 0.032,1 ± 0.034,1.02 ± 0.028,1.03 ± 0.047
FXR2 (UniProt P51116),1.68 ± 0.23,1.77 ± 0.15,2.06 ± 0.29,2.24 ± 0.27,2.26 ± 0.3,2.33 ± 0.26
UniProt P06576|F8W0P7,0.822 ± 0.18,1.04 ± 0.22,0.825 ± 0.21,1.07 ± 0.2,1.05 ± 0.16,0.814 ± 0.21
UniProt P09471-2,1.04 ± 0.059,0.979 ± 0.043,0.949 ± 0.052,0.975 ± 0.1,0.9637 ± 0.0096,0.969 ± 0.014
PSMC2 (UniProt P35998),0.9515 ± 0.0057,0.914 ± 0.029,0.882 ± 0.016,0.908 ± 0.1,0.899 ± 0.053,0.894 ± 0.047
UniProt P06493,1.05 ± 0.054,1.06 ± 0.053,1.03 ± 0.063,1.03 ± 0.1,1.05 ± 0.058,1.05 ± 0.015
UniProt Q01826|Q01826-2,0.952 ± 0.051,0.96 ± 0.023,0.919 ± 0.039,0.96 ± 0.031,0.928 ± 0.02,0.922 ± 0.011
UniProt P56381,2.11 ± 1.8,0.927 ± 0.037,0.827 ± 0.014,1.2 ± 0.39,0.93 ± 0.067,0.875 ± 0.046
